In PubChem BioAssay AID861 (The Scripps Research Institute Molecular Screening Center, 2007):
Among all 200,000 compounds or so, about 360 (0.18%) were called active. This is one part of a sample in which actives are shown more often than they occur. Values without a mark were called inactive. Rule as the data show it: active = inhibition above about 25%; inactive = the rest.

What follows are compounds tested against Toll-like receptor 4 (Homo sapiens) + Myeloid differentiation primary response protein MyD88 (Homo sapiens) (UniProt O00206+Q99836) (assay: inhibitors of TLR4-MyD88 association in cells, primary screen, cell-based, HeLa CL3-4, BLA complementation, FRET ratio (AID 861;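 also: 0% = vehicle and 100% = reference inhibitor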)). Settings: HeLa CL3-4 TLR4/MyD88 BLA complementation, at 8.4 µM, active compounds read high.
Chain of Toll-like receptor 4 (Homo sapiens) + Myeloid differentiation primary response protein MyD88 (Homo sapiens) (O00206 whole entry, looked up): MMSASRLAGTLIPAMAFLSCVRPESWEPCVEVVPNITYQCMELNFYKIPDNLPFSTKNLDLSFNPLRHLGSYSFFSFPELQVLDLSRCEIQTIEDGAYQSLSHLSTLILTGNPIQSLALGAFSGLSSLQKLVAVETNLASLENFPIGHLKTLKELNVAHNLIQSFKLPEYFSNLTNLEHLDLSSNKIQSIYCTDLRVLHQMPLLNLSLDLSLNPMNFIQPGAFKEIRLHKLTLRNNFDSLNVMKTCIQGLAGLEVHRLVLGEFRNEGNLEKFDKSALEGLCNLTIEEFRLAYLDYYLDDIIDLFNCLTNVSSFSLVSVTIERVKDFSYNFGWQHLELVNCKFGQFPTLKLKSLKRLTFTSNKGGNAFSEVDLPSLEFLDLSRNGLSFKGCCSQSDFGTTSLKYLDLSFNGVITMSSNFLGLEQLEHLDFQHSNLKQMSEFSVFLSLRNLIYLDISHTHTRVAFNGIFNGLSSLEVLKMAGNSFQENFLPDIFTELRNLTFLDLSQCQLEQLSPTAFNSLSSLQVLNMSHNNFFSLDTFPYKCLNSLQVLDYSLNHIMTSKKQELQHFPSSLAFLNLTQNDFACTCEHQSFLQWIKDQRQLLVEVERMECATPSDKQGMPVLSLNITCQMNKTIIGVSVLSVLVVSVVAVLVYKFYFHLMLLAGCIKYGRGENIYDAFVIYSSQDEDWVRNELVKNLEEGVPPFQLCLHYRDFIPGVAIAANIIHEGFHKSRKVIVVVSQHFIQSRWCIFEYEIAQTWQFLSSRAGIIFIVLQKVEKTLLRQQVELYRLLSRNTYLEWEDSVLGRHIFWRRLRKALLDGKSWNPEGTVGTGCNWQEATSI
Chain of Toll-like receptor 4 (Homo sapiens) + Myeloid differentiation primary response protein MyD88 (Homo sapiens) (Q99836 whole entry, looked up): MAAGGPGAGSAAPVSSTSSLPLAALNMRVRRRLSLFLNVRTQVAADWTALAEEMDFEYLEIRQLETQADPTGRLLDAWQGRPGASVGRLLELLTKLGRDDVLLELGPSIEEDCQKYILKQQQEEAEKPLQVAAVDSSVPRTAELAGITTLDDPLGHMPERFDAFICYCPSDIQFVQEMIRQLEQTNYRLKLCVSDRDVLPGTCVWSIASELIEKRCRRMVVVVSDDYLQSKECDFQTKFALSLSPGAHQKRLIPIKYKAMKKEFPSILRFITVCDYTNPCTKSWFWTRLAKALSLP
Work on `O=C(/C=C/c1ccc(F)cc1)NCCNC(=O)/C=C/c1ccc(F)cc1` yielded an inhibition of -2.71%.
In the case of `CCN(CC)c1ccc2oc(=O)c(C)nc2c1`, the inhibition is reported as 26.6% (active).
Work on `CC(Sc1nc2c([nH]c3ccccc32)c(=O)n1C)c1ccccc1` (configuration not stated) yielded an inhibition of 8.9%.
With `O=C(NCc1ccco1)c1ccc(NS(=O)(=O)c2cccc([N+](=O)[O-])c2)cc1` the inhibition was 11.7%.
`COc1cccc(OC)c1C(=O)NC(=S)Nc1ccc(N2CCOCC2)c(Cl)c1` showed an inhibition of -0.95%.
`O=C(COC(=O)c1cc(-c2cccs2)nn1-c1ccccc1)Nc1cc([N+](=O)[O-])ccc1Cl` was tested, and the inhibition was 7.72%.
With `CCN(CC(=O)NC1CCS(=O)(=O)C1)S(=O)(=O)c1ccccc1` (configuration not stated) the inhibition was 1.44%.
`O=C(c1ccc2ccccc2n1)N1CCN(c2ccccc2Cl)CC1` was tested, and the inhibition was -7.41%.
In the case of `Cc1cc(C)c[n+](-c2nc3ccccc3nc2[N-]S(=O)(=O)c2cccs2)c1`, the inhibition is reported as -9.34%.
`CCC1C(=O)c2ccccc2N(C)C1=O` (configuration not stated) was tested, and the inhibition was 3.79%.
Work on `CC1(c2ccccc2)CC(C)(C)N(C(=O)c2cc([N+](=O)[O-])cc([N+](=O)[O-])c2)c2ccccc21` (configuration not stated) yielded an inhibition of -16.2%.
With `Cc1cccc(COc2ccccc2/C=N/Nc2ccc([N+](=O)[O-])cc2)c1` the inhibition was 28.7% (active).
For `CCCCN(C(=O)COc1ccc(NC(C)=O)cc1)C1CCS(=O)(=O)C1` (configuration not stated), the inhibition was 5.19%.
`CC(C)(C)C(=O)c1cnc(Nc2ccccc2)s1` was tested, and the inhibition was -8.48%.
`Cc1nnc(-c2ccc(Oc3ccc(C)c(C)c3)c([N+](=O)[O-])c2)o1` gave an inhibition of 2.54%.
`CC(Oc1ccc(Br)cc1Br)C(=O)NC1CCCC1` (configuration not stated) showed an inhibition of -3.01%.
In the case of `CC(=O)C1C(c2ccc(Cl)cc2)c2c(n[nH]c2C)CC1(C)O` (configuration not stated), the inhibition is reported as -3.07%.
Work on `CCOc1cc(NC(=S)NCc2ccco2)c(OCC)cc1NC(=O)c1ccco1` yielded an inhibition of -15.2%.
In the case of `CCOC(=O)c1c(N)sc(C(C)=O)c1C`, the inhibition is reported as 1.12%.
Work on `CCN(CC)c1ccc2c(Nc3ccccc3)c(C=O)c(=O)oc2c1` yielded an inhibition of 6.79%.
Work on `Cc1ccc(NC2=C(Cl)C(=O)OC2OC(=O)c2ccccc2C)cc1` (configuration not stated) yielded an inhibition of -14.9%.
`O=[N+]([O-])c1ccc(N2CCN(CC(O)COc3ccccc3)CC2)cc1` (configuration not stated) gave an inhibition of 5.02%.
In the case of `O=C(CN1CCCC1)N1CCN(c2ccccc2)CC1`, the inhibition is reported as -1.74%.
`CN(CCC1CCOCC1)Cc1cn[nH]c1-c1ccc(-c2ccccc2)cc1` showed an inhibition of -6.36%.
With `N/C(=N/O)c1cccn1Cc1ccccc1[N+](=O)[O-]` the inhibition was -3.45%.
For `CCCCCCCCn1c2c(c(=N)c3c1CCC3)CCCC2`, the inhibition was 28.8% (active).
Compound `COCCNC(=O)NC(=O)COC(=O)C1(c2ccc(Cl)cc2)CC1` has an inhibition of 1.43%.
For `O=C1NC(=O)C2C1C(c1ccc([N+](=O)[O-])cc1)=NN2Cc1ccccc1` (configuration not stated), the inhibition was 44.1% (active).
`O=C(CO/N=C/c1ccccc1OC(F)F)NC1CCCC1` showed an inhibition of 16.4%.
`CCOc1cccc(/C=C/c2ccc3ccccc3n2)c1OC(C)=O` showed an inhibition of 8.04%.
For `COc1ccccc1N1N=C(c2cccs2)CC1c1ccccc1` (configuration not stated), the inhibition was 44.4% (active).
For `O=C(OCC(=O)c1c[nH]c2ccccc12)c1cccc(O)c1`, the inhibition was -10%.
`O=C(Nc1ccc(Br)cn1)c1ccc([N+](=O)[O-])cc1Cl` showed an inhibition of 0.87%.
For `COc1cc(CN2CCNC(=O)C2CC(=O)NCCc2ncccc2C)cc(OC)c1` (configuration not stated), the inhibition was -11.2%.
With `COCCCNC(=S)NNC(=O)C(O)(c1ccccc1)c1ccccc1` the inhibition was 1.88%.
`O=C(Nc1nnc(-c2ccco2)o1)c1ccc(S(=O)(=O)N2CCOCC2)cc1` showed an inhibition of 9.33%.
In the case of `O=C1Nc2ccccc2C12Nc1ccccc1S2` (configuration not stated), the inhibition is reported as -1.86%.
With `Cc1nc(N2CCN(c3ncccn3)CC2)c2oc3ccccc3c2n1` the inhibition was 7.8%.
With `Cc1cccc(C)c1NC(=O)C1CCCN1C(=O)OC(C)(C)C` (configuration not stated) the inhibition was -1.58%.
`Cc1ccc(NC(=O)c2cc([N+](=O)[O-])ccc2Cl)c(O)c1` was tested, and the inhibition was -13.5%.
For `O=C(NCc1ccc2c(c1)OCO2)c1ccc2c(c1)C(=O)N(CC1CCCO1)C2=O` (configuration not stated), the inhibition was 16.9%.
In the case of `Cc1ccccc1OCCOc1ccc([N+](=O)[O-])cc1/C=N/n1cnnc1`, the inhibition is reported as -17.5%.
`CCOc1ccc(-c2n[nH]c(=S)n2/N=C/c2cc3c(cc2[N+](=O)[O-])OCO3)cc1` showed an inhibition of -2.5%.
With `CC(=O)Nc1ccc(CN2CCN(Cc3ccc(F)c(F)c3)C(CCO)C2)cc1` (configuration not stated) the inhibition was -0.85%.
Compound `CCOc1ccc(-n2cnnn2)cc1S(=O)(=O)N1CCC(C)CC1C` (configuration not stated) has an inhibition of -2.33%.
In the case of `CCOC(=O)c1[nH]cnc1C(=O)Nc1ccccc1C`, the inhibition is reported as 4.26%.
For `CCc1cccc(NC(=O)CCC(=O)O)c1`, the inhibition was -11%.
`Cc1ccc(Oc2cc(NC(=O)CCCn3nc(C)c([N+](=O)[O-])c3C)cc([N+](=O)[O-])c2)cc1` showed an inhibition of -10.9%.
Compound `CC(=O)Nc1ccc(NC(=O)COc2ccc(S(=O)(=O)NC(C)c3ccccc3)cc2)cc1` (configuration not stated) has an inhibition of -6.49%.
For `O=C(NNC(=S)Nc1ccccc1)c1cccc(S(=O)(=O)N2CCOCC2)c1`, the inhibition was -2.25%.
`Cc1cc(-c2csc(N)n2)c(C)n1Cc1ccccc1` gave an inhibition of 5.78%.
`CCCNC(=S)N1CCCC(c2nc3ccccc3[nH]2)C1` (configuration not stated) gave an inhibition of -4.57%.
Compound `CNC(=O)c1ccsc1NC(=O)c1ccc(S(=O)(=O)N2CCOCC2)cc1` has an inhibition of 0.17%.
In the case of `CCOC(=O)C1=C(CC)Nc2ccccc2N=C1N`, the inhibition is reported as -10.4%.
`O=C(COC(=O)Cc1ccc(F)cc1)Nc1cc(S(=O)(=O)N2CCOCC2)ccc1N1CCCC1` showed an inhibition of -6.48%.
In the case of `Cc1nc(N=C(N)N)nc2c(C)cccc12`, the inhibition is reported as -6.85%.
Work on `CCCCN(CC)C(=O)c1ccc2c(c1)OCO2` yielded an inhibition of -2.02%.
With `Cc1ccc(OCc2nnc(SC3CCc4ccccc4C3=O)n2C)cc1` (configuration not stated) the inhibition was -13.3%.
Work on `COc1cc(NC(=S)N2CCCC(C)C2)cc(OC)c1OC` (configuration not stated) yielded an inhibition of 6.42%.
In the case of `COc1cccc(NCCC(=O)c2cccc([N+](=O)[O-])c2)c1`, the inhibition is reported as 9.38%.
`CCN(CC)CCn1c(/N=C/c2cc(Br)ccc2O)nc2ccccc21` showed an inhibition of 7.14%.
For `Cc1nnc(SCC(=O)N2c3ccccc3C(C)(c3ccc(Cl)cc3)CC2(C)C)s1` (configuration not stated), the inhibition was -17.2%.
Work on `CSc1ccc(/C=N/N2CCN(Cc3ccccc3Cl)CC2)cc1` yielded an inhibition of 8.51%.
`O=C(Cc1ccccc1)NCc1ccc(F)cc1` gave an inhibition of -9.59%.
`Nc1cc(C(F)(F)F)ccc1N1CCOCC1` was tested, and the inhibition was 2.5%.
Compound `CNc1nc(Nc2ccc(C)c(Cl)c2)nc(N)c1[N+](=O)[O-]` has an inhibition of -5.76%.
With `COC(=O)C1=NN(c2ccccc2)C2C(=O)N(c3ccccc3OC)C(=O)C12` (configuration not stated) the inhibition was 0.17%.
Work on `Cc1ccccc1-n1cc(CNC(=O)CC2C(=O)NCCN2C/C=C/c2ccccc2)cn1` (configuration not stated) yielded an inhibition of -13.3%.
`COc1ccc(-c2oc3ncn(Cc4ccco4)c(=N)c3c2-c2ccc(OC)cc2)cc1` gave an inhibition of -4.97%.
Compound `COc1cc(OC)cc(-c2nnc(N(C)C(=O)c3ccncc3)s2)c1` has an inhibition of 11.3%.
In the case of `CC(CC(=O)O)C(=O)c1ccc(Cl)c([N+](=O)[O-])c1` (configuration not stated), the inhibition is reported as 1.72%.
Work on `CC(=O)c1ccc(N=C2SCCCN2C(=O)C2CCCCC2)cc1` yielded an inhibition of 0.78%.
For `O=C(NC1CC1)C1CCCN(C(=O)NC2CCCCC2)C1` (configuration not stated), the inhibition was 5.9%.
Compound `O=c1cnnc(Nc2ccccc2F)[nH]1` has an inhibition of 6.52%.
`COC(=O)c1nc2n(n1)C(c1ccc([N+](=O)[O-])cc1)C(C(=O)Nc1ccc(Cl)cc1)=C(C)N2` (configuration not stated) was tested, and the inhibition was 4.62%.
In the case of `CC1CCN(C(=O)c2ccc(CSc3ccc(Cl)cc3)cc2)CC1`, the inhibition is reported as 2.08%.
`CCn1cc(-c2cc(C(=O)O)on2)c(C)n1` showed an inhibition of 1.59%.
Work on `O=C(Nc1ccccc1Cc1ccccc1)c1ccc2c(c1)SC1=NS(=O)(=O)CCN12` yielded an inhibition of 14.2%.
`Cc1cc(C)cc(OCC(=O)NCc2cc(C)nc3ccccc23)c1` showed an inhibition of 8.6%.
Work on `COc1ccc(NC(=S)Nc2ccc(S(N)(=O)=O)cc2)c(C)c1` yielded an inhibition of -9.09%.
`COc1ccc(Cc2nnc(N/N=C/c3ccccc3O)[nH]c2=O)cc1OC` showed an inhibition of -8.91%.
For `COc1cc(OC)c(C(=O)Nc2ccccc2-c2ccccc2)cc1OC`, the inhibition was -14%.
In the case of `O=C(Nc1ccccc1Cl)c1ccc2nsnc2c1`, the inhibition is reported as 7.26%.
With `O=C(Nc1ccc(-n2ccnc2P(=O)(O)c2ccccc2)cc1)c1ccccc1Br` the inhibition was -8.07%.
Work on `O=C(CSc1nnc(Nc2ccccc2)s1)Nc1cccnc1Cl` yielded an inhibition of -6.41%.
`C[n+]1ccc(/C=C/c2c[nH]c3ccccc23)cc1` was tested, and the inhibition was 35.4% (active).
Work on `COc1cccc(OC)c1C(=O)Nc1ccc(Cc2ccncc2)cc1` yielded an inhibition of 13.9%.
`CCOc1ccc(C(C)=O)cc1COC(=O)c1cnc(Cl)c(Cl)c1` showed an inhibition of 15.1%.
For `CC(=O)NCCc1nc2cc(NC(=O)c3ccccc3)ccc2n1C`, the inhibition was -9.04%.
Compound `CN(C)CCCN1C(=O)CSC1c1ccc([N+](=O)[O-])cc1` (configuration not stated) has an inhibition of 2.09%.
Work on `O=C(Nc1ccccc1)O/N=C1\CCCCC1c1ccc([N+](=O)[O-])cc1[N+](=O)[O-]` (configuration not stated) yielded an inhibition of 5.14%.
`COc1ccc(S(=O)(=O)N2CN(CCc3ccc(OC)c(OC)c3)c3nc4ccccc4nc32)cc1` showed an inhibition of 3.83%.
With `CCOC(=O)c1sc(NC(=O)CSc2nc(O)c(Cc3ccccc3)c(=O)[nH]2)nc1C` the inhibition was 1.47%.
With `CCCn1nnc(NC(=O)COc2ccc(CC)cc2)n1` the inhibition was 9.27%.
`CCCCCCn1c(CN2CCCCC2)nc2c1c(=O)n(C)c(=O)n2C` gave an inhibition of 3.83%.
`COCCCNC(=O)C1CCC(CNS(=O)(=O)c2ccc(OC)cc2)CC1` (configuration not stated) showed an inhibition of 3.23%.
Compound `CCN1CCC2(CCN(Cc3cn[nH]c3-c3ccc(OC)c(F)c3)C2)C1` (configuration not stated) has an inhibition of -1.36%.
